The whole screen tested about 410,000 compounds, of which about 18,000 (4.4%) were called active. Inconclusive results (about 7%) are left out. The full list was thinned out, with actives kept by preference. Values without a mark were called inactive. Rule as the data show it: active = activity change below about -60%; inconclusive = no clear call, values can overlap the other calls; inactive = above about -39%.
% is scaled to controls: 0 for no effect and ±100 for the full control effect.

A short description of this assay: qHTS Assay for inhibitors of the human cytomegalovirus (HCMV). The following applies: HFF cells, HCMV-luciferase reporter, 72 h; at 57.5 µM; active compounds read low. The gist of the method: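 Human foreskin fibroblasts infected with luciferase-reporter HCMV at MOI 1 PFU/cell, compounds at two doses. Luciferase measured 72 h post infection; normalized to buffer-only basal and Salinomycin (10uM) controls.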
In general terms: Quantitative high-throughput screening tests each substance at several concentrations.
As to `Cc1ccc2nc(COc3cccc(NC(=O)Nc4ccc(C)c(Cl)c4)c3)cc(=O)n2c1`, the activity change, negative = inhibition was 26.6%.

As to `CCCCN(CC)CCCNC(=O)c1nn(C)c2c1CS(=O)(=O)c1ccccc1-2`, the activity change, negative = inhibition was -8.91%.

For `O=C(NCc1ccccc1)C1CCN(S(=O)(=O)c2ccc3[nH]c(=O)ccc3c2)CC1`, the activity change, negative = inhibition was 23%.

As to `CSc1nnc(NC(=O)c2nc(S(=O)(=O)Cc3ccc(C)cc3)ncc2Cl)s1`, the activity change, negative = inhibition is -102% (active).

Turning to `COc1cc(C(=O)Nc2ccc(OCc3cc(=O)n4ccc(C)cc4n3)cc2)cc(OC)c1OC`, the activity change, negative = inhibition is 58.3%.

For `CC(=O)Nc1cc(-c2ccc(N3CCN(C)CC3)cc2)cn2c(-c3ccc(F)cc3)cnc12`, the activity change, negative = inhibition was -75.2% (active).

As to `O=C1C=C(c2cccc(Cl)c2O)C[C@@H](c2ccc(F)cc2)C1`, the activity change, negative = inhibition is 15.9%.

Turning to `Cc1ccc(C)c(-n2c(SCC(=O)O)nc3sc4c(c3c2=O)CCCC4)c1`, the activity change, negative = inhibition is -26%.

Take `CCCCn1c(=O)c2oc3ccccc3c2n(CC(=O)Nc2ccccc2OC)c1=O`: the activity change, negative = inhibition was 17%.

With `O=C1OCCC1=COCCCCOC=C1CCOC1=O`, the activity change, negative = inhibition was 19%.

As for `CC(C)NC(=O)C1CCC(Cn2c(=O)c3sccc3n(Cc3ccc(F)cc3)c2=O)CC1` (centres undefined), the activity change, negative = inhibition is 23.5%.

Regarding `CCc1ccc(CNC(=O)C2CCN(c3nn4cc(-c5ccc(F)cc5)nc4s3)CC2)cc1`, the activity change, negative = inhibition is 0%.

In the case of `CSc1nc(=O)c2c(n1C)NC(=O)CC2c1ccccc1OC(C)C` (centres undefined), the activity change, negative = inhibition is -11%.

Take `Cc1c(C)c(C)c(S(=O)(=O)N2CCC3(CC2)OCCO3)c(C)c1C`: the activity change, negative = inhibition was -6.48%.

Take `CC(C)NC(=O)c1ccccc1S(=O)c1ccccc1C#N` (centres undefined): the activity change, negative = inhibition was -72.2% (active).

Consider `O=C(CC1N=C2c3ccccc3N=C(SCc3cccc(Cl)c3)N2C1=O)NCc1ccc2c(c1)OCO2` (centres undefined), for which the activity change, negative = inhibition was -15.6%.

`CC(=O)c1c(C)oc2ccc(NS(=O)(=O)c3ccccc3)cc12`: the activity change, negative = inhibition is -24.7%.

Take `CCOC(=O)N1CCN(C(=O)CSc2nc(C)nc3c2c(=O)n(C)c(=O)n3C)CC1`: the activity change, negative = inhibition was -22.5%.

In the case of `CC1CCCN(C(=O)Cn2c(=O)oc3ccccc32)C1` (centres undefined), the activity change, negative = inhibition was 12.6%.

Consider `O=C(Nc1ccc(Oc2ccccc2)cc1)C1CCN(S(=O)(=O)c2ccc(Cl)cc2)CC1`, for which the activity change, negative = inhibition is -10.9%.

For `Cc1ccc(NS(=O)(=O)c2ccc3c(c2)CC(=O)N3)cc1Cl`, the activity change, negative = inhibition is 7.34%.

In the case of `Cn1nnnc1SCCCNCc1ccc(Cl)cc1`, the activity change, negative = inhibition was 5.82%.

Turning to `O=C(NN1C(=O)C2C3C=CC(C4CC34)C2C1=O)c1ccc(Cl)cc1` (centres undefined), the activity change, negative = inhibition was 11.6%.

As for `COc1ccc(CNCCc2c[nH]c3ccccc23)cc1OC`, the activity change, negative = inhibition was 4.34%.

As to `COc1cc(OC)cc(C(=O)Nc2nnc(SCC(=O)NCC3CCCO3)s2)c1` (centres undefined), the activity change, negative = inhibition is -2.96%.

In the case of `CC1CCN(C2=NC(=O)/C(=C/c3cn[nH]c3-c3ccccc3)S2)CC1`, the activity change, negative = inhibition was -1.68%.

Consider `CCCc1nn2c(=O)cc(CSCC(=O)Nc3cccc(C)c3)nc2s1`, for which the activity change, negative = inhibition was 2.89%.

`CC(C)(C)C1CCc2c(sc3nc(SCC(N)=O)nc(N)c23)C1` (centres undefined): the activity change, negative = inhibition was -100% (active).

Consider `CCOC(=O)/C(=C\c1ccc([N+](=O)[O-])cc1)C(=O)c1cc(C(C)=O)c(Nc2ccccc2)s1`, for which the activity change, negative = inhibition was -106% (active).

With `Cc1c(NC(=O)CSc2cccc3cccnc23)c(=O)n(-c2ccccc2)n1C`, the activity change, negative = inhibition was -83.5% (active).

`CCCCC[C@H](C)N1C[C@@H](COCc2ccccc2)Oc2cc(N3CCC[C@@H]3CO)ccc2S1(=O)=O`: the activity change, negative = inhibition was 15%.

As to `COc1ccc(NC(=O)C2(C)Cc3c(-c4cccc(NC(C)=O)c4)ccnc3O2)cc1` (centres undefined), the activity change, negative = inhibition was -77.2% (active).

As to `CCCCCC(=O)N1C[C@H](O)[C@@H](n2cc(COC(=O)c3ccccc3)nn2)C[C@@H]1c1ccc(C)cc1`, the activity change, negative = inhibition was -7.72%.

With `Cc1ccccc1-c1n[nH]c(=S)n1/N=C/c1ccc(-c2ccccc2Br)o1`, the activity change, negative = inhibition is -88.9% (active).

Consider `CCCn1c(=N)c(C(=O)NCc2ccccc2)cc2c(=O)n3cccc(C)c3nc21`, for which the activity change, negative = inhibition is -7.61%.

Regarding `Cc1cccc(N2CCN(C(=O)c3cnc(N4CCCC4)nc3C)CC2)c1C`, the activity change, negative = inhibition was -23.5%.

For `CCOC(=O)C1CCN(c2ncnc3c2c(-c2ccccc2)cn3-c2cccc(C)c2)CC1`, the activity change, negative = inhibition is -35.2%.

Regarding `COc1ccccc1C(=O)OCc1cc(=O)n2nc(-c3cccs3)sc2n1`, the activity change, negative = inhibition is 7.8%.

For the compound `CCn1c(CC(=O)Nc2ccc(C)cc2)nnc1SCC(=O)Nc1nc(C)cs1`, the activity change, negative = inhibition is 28.7%.

`COc1ccccc1CNCc1ccc(C(=O)O)s1`: the activity change, negative = inhibition was -9.76%.

Turning to `Cc1ccccc1Cn1c2ccccc2c2cnn(CC(=O)NCc3ccco3)c(=O)c21`, the activity change, negative = inhibition is -95.6% (active).

Consider `O=C(Nc1cccc(C(=O)O)c1)/C(=C\c1ccccc1)NC(=O)c1ccc(Br)o1`, for which the activity change, negative = inhibition was 23.2%.

For the compound `CCOC(=O)CC1(NC(=O)c2cc(COc3cncc(Cl)c3)on2)CCCCC1`, the activity change, negative = inhibition is -73.4% (active).

In the case of `Cc1cc(C)c2nc(SCC(=O)N(C)C3CCS(=O)(=O)C3)cc(C)c2c1` (centres undefined), the activity change, negative = inhibition is 25.8%.

On to `COc1cccc(-c2nc(CS(=O)(=O)CC(=O)N3CCN(c4cc(C)ccc4C)CC3)c(C)o2)c1`, for which the activity change, negative = inhibition is -75.7% (active).

For `CCc1ccc(CN(Cc2ccco2)C(=O)c2ccccc2Cl)cc1`, the activity change, negative = inhibition was 33.9%.

As for `CSCCC(NC(=O)c1ccco1)C(=O)Nc1cc(C)ccn1` (centres undefined), the activity change, negative = inhibition was 47.1%.

For `Cc1ccc(-c2nnc(CN3CCN(C)CC3)o2)cc1`, the activity change, negative = inhibition is 145%.

Turning to `COc1cc(C2C(C(=O)Nc3ccc(F)cc3)=C(C)Nc3nc(CCCO)nn32)cc(OC)c1OC` (centres undefined), the activity change, negative = inhibition is 8.48%.

Consider `CCOC(=O)c1ccc(NC(=O)CSc2nc3c([nH]c4ccccc43)c(=O)n2C)cc1`, for which the activity change, negative = inhibition is -81.7% (active).

For `CCOC(=O)N1CCc2c(sc3c2c(=O)n(Cc2ccccc2)c(=O)n3CC(=O)Nc2cccc(C)c2)C1`, the activity change, negative = inhibition is -9.95%.

Regarding `CCOC(=O)c1ccc(NC(=O)Cn2cc(S(=O)(=O)Cc3ccccc3F)c3ccccc32)cc1`, the activity change, negative = inhibition is 0%.

Take `OCC1(Cc2ccccc2C(F)(F)F)CCN(Cc2ccncc2)CC1`: the activity change, negative = inhibition was 71%.

On to `O=C(c1ccc(Br)cc1)N(Cc1cccs1)c1ccc(F)cc1`, for which the activity change, negative = inhibition is -5.5%.

Take `COc1cc2c(cc1OC)C(COc1ccc(F)cc1)N(C(=O)c1ccccc1F)CC2` (centres undefined): the activity change, negative = inhibition was -11.8%.

For the compound `O=C(Nc1ccc(S(=O)(=O)NCC2CCCO2)cc1)c1ccc(F)cc1` (centres undefined), the activity change, negative = inhibition was -71.5% (active).

With `COc1cc2c(cc1OC)C(C(=O)NCc1ccco1)C1c3ccccc3CCN1C2=O` (centres undefined), the activity change, negative = inhibition was 3.83%.

Consider `Cc1cccc2nc(-c3ccc(Cl)s3)c(Nc3ccc4c(c3)OCCO4)n12`, for which the activity change, negative = inhibition was 19.5%.

Consider `COc1cccc(N2CC(NS(=O)(=O)c3ccc(Cl)cc3)CC2=O)c1` (centres undefined), for which the activity change, negative = inhibition is -10.8%.

As to `Cc1ccc(-c2nc(CS(=O)(=O)CC(=O)NCc3ccccc3Cl)c(C)o2)cc1`, the activity change, negative = inhibition is -14.3%.

`CCCCOc1ccc(N(CC(=O)NCC2CCCO2)C(=O)CCC(=O)Nc2cc(C)ccn2)cc1` (centres undefined): the activity change, negative = inhibition is 36.3%.

For the compound `O=C(Nc1ccc(Br)cc1)c1cc2nc(-c3ccccc3)cc(-c3ccccc3)n2n1`, the activity change, negative = inhibition was 22.2%.

For `COc1ccc(-c2cn3nc(N4CCCC(C(=O)NCCCOC(C)C)C4)sc3n2)cc1` (centres undefined), the activity change, negative = inhibition is 0%.

For `CCOC(=O)c1c(-c2ccc(C)cc2)csc1/N=C(\C)C1=C(O)c2ccccc2C1=O`, the activity change, negative = inhibition was -62.8% (active).

Consider `O=C(CSc1oc(-c2ccco2)nc1S(=O)(=O)c1ccccc1)c1ccc(Cl)cc1`, for which the activity change, negative = inhibition was -17.5%.

On to `Cc1ccc(N2CC(C(=O)Nc3cc(Cl)ccc3-n3cncn3)CC2=O)cc1` (centres undefined), for which the activity change, negative = inhibition is 4.52%.

On to `CCOc1ccc(-c2nonc2NC(=O)c2oc3ccc(C)cc3c2C)cc1OCC`, for which the activity change, negative = inhibition is 5.37%.

Consider `CCN(C(=O)c1ccc(Br)cc1)c1ccccc1`, for which the activity change, negative = inhibition is 7.23%.

On to `COc1cc(C(=O)N2CCN(c3ccc(Nc4ccc(C)cc4)nn3)CC2)cc(OC)c1OC`, for which the activity change, negative = inhibition is 36.3%.

Turning to `COc1cc(-c2noc(C3CCCN(S(=O)(=O)c4cccc(Cl)c4)C3)n2)cc(OC)c1OC` (centres undefined), the activity change, negative = inhibition was 41.5%.

Turning to `CCN(CCCNC(=O)c1cc2c(=O)n(CC)c3ccccc3c2s1)Cc1ccccc1`, the activity change, negative = inhibition was -82.5% (active).

As to `CSc1nc2ccc(S(=O)(=O)N3CCc4ccccc43)cc2s1`, the activity change, negative = inhibition is -81.9% (active).

In the case of `CCCn1ccc2c(OCC(=O)NCc3ccc(F)cc3)cccc2c1=O`, the activity change, negative = inhibition is 13.2%.

Consider `Oc1ccccc1-c1nc2ccc(Cl)cn2c1Nc1ccc2c(c1)OCCO2`, for which the activity change, negative = inhibition is -5.59%.

Consider `FC(F)(F)c1cccc(-c2cnc3ccccc3n2)c1`, for which the activity change, negative = inhibition was 32.3%.

In the case of `Cn1c(SCC(=O)N2CCCc3ccccc32)nc2ccccc2c1=O`, the activity change, negative = inhibition is -79.6% (active).

With `Cc1nnc(NC(=O)CSc2nc3c([nH]c4ccccc43)c(=O)n2-c2cccc(Cl)c2)s1`, the activity change, negative = inhibition is -12.8%.

As to `CCN(CCCNC(=O)c1ccc2c(c1)NC(=O)CN2C)c1cccc(C)c1`, the activity change, negative = inhibition is -95.1% (active).

On to `COc1ccccc1NC(=O)c1oc2ccccc2c1NC(=O)COc1ccccc1OC`, for which the activity change, negative = inhibition is 2.62%.

`CCOc1ccc(NS(=O)(=O)c2ccc(Cl)c(C(=O)N(C)Cc3cccnc3)c2)cc1`: the activity change, negative = inhibition was -5.24%.

As for `CC(C)c1ccc(NS(=O)(=O)c2ccc3[nH]cc(C(=O)NC4CCCC4)c(=O)c3c2)cc1`, the activity change, negative = inhibition is 9.04%.

On to `CCOc1ccccc1CNC(=O)c1ccc2c(c1)nc1n2CCC(C)C1` (centres undefined), for which the activity change, negative = inhibition is 33.3%.

Regarding `COc1ccccc1NC(=O)C1CCCN1S(=O)(=O)c1ccc(Cl)cc1` (centres undefined), the activity change, negative = inhibition was 0.0905%.

For `Cc1cc(Br)ccc1NC(=S)NC1CCCC1`, the activity change, negative = inhibition was -24.2%.
